In the library only some 11% were active in any assay of this set; here they are far more common.
HEK cytotox: Cytotoxic Profiling in HEK 293 Cell Line of Diverse Libraries Using Quantitative High-Throughput Screening; AID 1345083, 2018; hit rate 6.6% among 94,000; Potency, µM (series often up to 115 µM), most hits filed as inhibitors; HEK 293 viability, ATP luminescence (CellTiter-Glo), 48-72 h; further: nearly all actives have a fitted effect of over 60% in size
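Luminescence from cellular ATP, measured with CellTiter-Glo, indicates HEK 293 viability. Cells plated at 250 cells/well are treated with compound for 48 or 72 hr at 37 degree Celsius before reagent addition.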
NPR1 antag: Natriuretic polypeptide receptor (hNpr1) antagonism - Primary qHTS. Potency, µM (highest dose often 46.3 µM), usual class: inhibitors. hit rate 1.6% among 76,000. HEK293 hNpr1 GloSensor cGMP, ANP-stimulated luminescence; calls by dose curve; further: nearly all actives have a fitted effect of over 60% in size
Target sequence (P16066 whole entry, looked up): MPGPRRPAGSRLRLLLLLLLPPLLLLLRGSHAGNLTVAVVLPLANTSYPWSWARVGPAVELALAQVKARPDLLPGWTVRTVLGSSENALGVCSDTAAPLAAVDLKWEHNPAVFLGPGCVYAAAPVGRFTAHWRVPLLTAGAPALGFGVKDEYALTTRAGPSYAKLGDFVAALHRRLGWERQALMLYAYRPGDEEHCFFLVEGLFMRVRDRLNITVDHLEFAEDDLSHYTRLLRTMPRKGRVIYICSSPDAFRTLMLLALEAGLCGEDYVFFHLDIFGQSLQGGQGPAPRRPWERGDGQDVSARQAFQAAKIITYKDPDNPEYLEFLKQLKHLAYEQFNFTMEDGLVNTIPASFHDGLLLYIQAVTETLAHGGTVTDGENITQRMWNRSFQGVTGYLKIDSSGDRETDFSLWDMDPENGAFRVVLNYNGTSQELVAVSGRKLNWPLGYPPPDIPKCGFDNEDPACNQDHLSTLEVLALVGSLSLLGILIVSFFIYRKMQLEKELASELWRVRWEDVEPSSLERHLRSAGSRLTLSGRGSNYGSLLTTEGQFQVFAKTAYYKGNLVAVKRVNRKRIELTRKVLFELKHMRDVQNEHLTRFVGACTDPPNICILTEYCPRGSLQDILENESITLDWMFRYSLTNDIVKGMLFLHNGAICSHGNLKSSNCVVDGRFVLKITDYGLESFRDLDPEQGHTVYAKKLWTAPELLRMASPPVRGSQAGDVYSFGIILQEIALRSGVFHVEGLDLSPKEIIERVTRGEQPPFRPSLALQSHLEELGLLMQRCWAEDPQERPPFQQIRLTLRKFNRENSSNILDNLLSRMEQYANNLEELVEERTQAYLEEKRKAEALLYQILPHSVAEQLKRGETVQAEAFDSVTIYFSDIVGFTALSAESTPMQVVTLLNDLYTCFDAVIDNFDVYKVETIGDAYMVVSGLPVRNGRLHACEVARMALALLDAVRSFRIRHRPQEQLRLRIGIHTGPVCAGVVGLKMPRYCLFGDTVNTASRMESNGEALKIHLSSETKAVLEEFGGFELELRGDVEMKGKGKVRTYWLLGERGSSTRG
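Compound pre-incubated 30 min at room temperature on GloSensor-loaded HEK293 cells stably carrying hNpr1 and the pGS-40F cGMP biosensor. Stimulation uses hNppA at 0.1 nM final; luminescence is taken at baseline and 20 min post-agonist.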
FLuc inh: Firefly luciferase inhibition profiling of diverse chemical library using quantitative high-throughput screening; Luciferin 4-monooxygenase (Photinus pyralis), P08659; purified P. pyralis luciferase, luminescence, biochemical; Potency, µM (top dose mostly 115 µM), hits mostly inhibitors; hit rate 2.5% among 76,000; AID 1347043, 2019; further: nearly all actives have a fitted effect of over 65% in size
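Luminescence read by CCD imaging after purified firefly luciferase (10nM final) was added to substrate buffer holding 10uM D-luciferin and 10uM ATP, pH 7.5, pre-dosed with compound.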
NIH3T3 tox: Cytotoxic Profiling in NIH 3T3 Cell Line of Diverse Libraries Using Quantitative High-Throughput Screening; hit rate 4.3% among 94,000; NIH 3T3 viability, CellTiter-Glo ATP luminescence, 48-72 h; Potency, µM (top dose mostly 96.7 µM), usual class: inhibitors; further: nearly all actives have a fitted effect of over 55% in size
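Mouse fibroblast NIH 3T3 cells, 400 per well, received compound via pintool and were incubated for 48 or 72 hr prior to CellTiter-Glo ATP luminescence measurement.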
A number is an active result. Unless noted, the call rests on the fitted dose curve; in most records, active means well fitted curve in the direction sought with a large enough effect; inconclusive means small, poorly fitted or top-dose-only effect, or another doubt; inactive means no such curve, though single readings can be large; an effect the other way counts as inactive or inconclusive.

For c1cc(-c2cc(-c3ccncc3)c3cncn3c2)c2cc[nH]c2c1 the results were HEK cytotox 89µM, NPR1 antag inactive, FLuc inh inactive and NIH3T3 tox inconclusive.
`Cc1ccc(C2Cn3nnc(C(=O)N4CCC(C(=O)NC(C)c5ccc(F)cc5)CC4)c3CO2)cc1` (stereo unspecified) gave HEK cytotox inconclusive, NPR1 antag inactive, FLuc inh 35µM and NIH3T3 tox inconclusive.
`O=C(c1ccccc1)N1CCC(C(=O)N2CCC(c3nc4ccncc4[nH]3)C2)CC1` (stereo unspecified) gave HEK cytotox inactive and NIH3T3 tox inactive.
For OCC1CN(C2CCC2)CC12CCN(Cc1ccc(Br)o1)CC2 (stereo unspecified) the results were HEK cytotox inconclusive, NPR1 antag inactive, FLuc inh inactive and NIH3T3 tox inconclusive.
For COc1ccc2c(c1)C(CNc1ccc(C)c([S+](=O)([O-])N3CCOCC3)c1)=CC(C)(C)CO2 the results were HEK cytotox inconclusive and NIH3T3 tox inactive.
For COc1ccc(Nc2ccc3nnc(-c4ccc(C)cn4)n3n2)cc1 the results were HEK cytotox 71µM, NPR1 antag inactive, FLuc inh inactive and NIH3T3 tox inconclusive.
For CCc1nc(-c2c3n(c(=O)n(Cc4cccc(F)c4)c2=O)CCCC3)no1 the results were HEK cytotox inactive, NPR1 antag inactive, FLuc inh inactive and NIH3T3 tox inactive.
Screening COc1ccc(CN2CCc3oc(C)c(C(=O)N4CCN(c5ncccn5)CC4)c3C2)cc1 returned HEK cytotox inconclusive, NPR1 antag inactive, FLuc inh inconclusive and NIH3T3 tox inconclusive.
Cn1ncc2c(C(=O)NCCN3CCOCC3)cc(C(C)(C)C)nc21 was read as HEK cytotox inactive and NIH3T3 tox inactive.
Screening Cc1ccc(C)c(NC(=O)Cn2c(-c3ccccc3)nc(C)cc2=O)c1 returned HEK cytotox inconclusive, NPR1 antag inactive, FLuc inh inactive and NIH3T3 tox inconclusive.
For CC(C)(Oc1nn(CCN2CCOCC2)c2ccccc12)C(=O)NCc1ccccc1 the results were HEK cytotox inconclusive, NPR1 antag inactive, FLuc inh inactive and NIH3T3 tox inactive.
Cn1c([C@H]2CCN(Cc3ccc(Cl)cc3)C2)nc2ccccc21 was read as HEK cytotox inconclusive, NPR1 antag inconclusive, FLuc inh inactive and NIH3T3 tox 100µM.
`CCc1cccc(NC(=O)Cn2c(Nc3cc(C)cc(C)c3)nc(C)cc2=O)c1` gave HEK cytotox 40µM, NPR1 antag inactive, FLuc inh inactive and NIH3T3 tox inactive.
`CC(C)(C)c1ccc(-c2cc(C[C@H]3CNCC[C@H]3CC(=O)N3CCOCC3)no2)cc1` gave HEK cytotox 25.1µM, NPR1 antag inactive, FLuc inh inactive and NIH3T3 tox inconclusive.
COCCNc1ncc(-c2cccc(OC)c2)c2c1OCC2 was read as HEK cytotox inconclusive, NPR1 antag inactive, FLuc inh 18µM and NIH3T3 tox inconclusive.
`Cc1cccc(NC(=O)N2C[C@@H](F)C[C@H]2C(=O)N2CCc3ccccc3C2)c1` gave HEK cytotox inactive, NPR1 antag inactive, FLuc inh inconclusive and NIH3T3 tox inactive.
`OC[C@@H]1O[C@H](CN(Cc2cccc(Cl)c2)Cc2cccc(Cl)c2)C(N2CCOCC2)[C@@H]1O` (stereo partly specified) gave HEK cytotox inactive, NPR1 antag inactive, FLuc inh inactive and NIH3T3 tox inactive.
CC1(NC(=O)C2CC2)CN(Cc2nc(-c3ccc(Oc4ccccc4)cc3)cs2)C1 was read as HEK cytotox 35µM, NPR1 antag 8.9µM, FLuc inh inconclusive and NIH3T3 tox inconclusive.
O=C1COc2ccc(-c3cn[nH]c3)nc2CN1Cc1ccccc1 was read as HEK cytotox inconclusive, NPR1 antag inactive, FLuc inh inactive and NIH3T3 tox 28.2µM.
Screening O=C(COc1ccc(Cl)cc1)N1C[C@@H](CO)[C@H](c2ccccn2)C1 returned HEK cytotox inactive, NPR1 antag inactive, FLuc inh inactive and NIH3T3 tox inactive.
Cn1cccc1CN1CCCC2(Cc3ccccc3CNC2=O)C1 (stereo unspecified) was read as HEK cytotox inconclusive and NIH3T3 tox inactive.
For CCn1c2c(c(=O)n1Cc1ccccc1)CCN(Cc1cncc(OC)c1)C2 the results were HEK cytotox inactive, NPR1 antag inactive, FLuc inh inactive and NIH3T3 tox 79µM.
For COc1ccc(NC(=O)c2cc3sc(C)c(CN4CCCCC4)c3[nH]2)cc1OC the results were HEK cytotox inconclusive, NPR1 antag inactive, FLuc inh inactive and NIH3T3 tox 39.8µM.
`CN1C(=O)c2cccn2CC1C(=O)NCc1cccs1` (stereo unspecified) gave HEK cytotox inactive, NPR1 antag inactive, FLuc inh inactive and NIH3T3 tox inactive.
COc1ccc(CNC(=O)CNC(=O)c2cccc(-c3ccsc3)c2)cc1 was read as HEK cytotox inconclusive and NIH3T3 tox inactive.
`Cn1ccc2c(C(=O)NCc3cccnc3)nc(-c3cccc(F)c3)cc21` gave HEK cytotox 89.1µM, NPR1 antag inconclusive, FLuc inh inactive and NIH3T3 tox inconclusive.
Screening COCc1cc(NCc2cccnc2Oc2cccc(C(F)(F)F)c2)ncn1 returned HEK cytotox 50.1µM, NPR1 antag inactive, FLuc inh inactive and NIH3T3 tox inactive.
Cc1ccc(-c2cn3c(n2)CO[C@@H](CNC(=O)C2CCCC2)C3)cc1 was read as HEK cytotox inconclusive, NPR1 antag inactive, FLuc inh inactive and NIH3T3 tox inactive.
`COc1ccc(CCC(=O)N2CCC[C@H]2c2nc(-c3ccc(C)cc3)no2)cc1` gave HEK cytotox inconclusive, NPR1 antag inactive, FLuc inh inconclusive and NIH3T3 tox inconclusive.
COc1ccccc1N1CCC(N2CCN(CCCc3ccccc3)C(CCO)C2)CC1 (stereo unspecified) was read as HEK cytotox inconclusive, NPR1 antag inactive, FLuc inh inactive and NIH3T3 tox inconclusive.
Screening CN(Cc1ccccc1)C(=O)C[C@@H]1CCNC[C@@H]1Cc1cc(-c2ccc(F)cc2)on1 returned HEK cytotox 35.5µM, NPR1 antag inactive, FLuc inh inactive and NIH3T3 tox 31.6µM.
COc1ccc(CN2Cc3[nH]cnc3C[C@H]2C(=O)N(C)Cc2ccccc2)c2ccccc12 was read as HEK cytotox 39.8µM, NPR1 antag inactive, FLuc inh inactive and NIH3T3 tox inconclusive.
For COCc1ccc2c(c1)c(OC(C)(C)C(=O)N1CCN(C)CC1)nn2Cc1ccccc1 the results were HEK cytotox inconclusive, NPR1 antag inactive, FLuc inh inactive and NIH3T3 tox inconclusive.
For COc1cccc(C(=O)NC2CCN(c3nccc(Nc4ccccc4OC)n3)CC2)c1 the results were HEK cytotox 40µM and NIH3T3 tox inconclusive.
Screening CN(Cc1ccc(N2CCOCC2)cc1)C(=O)CCC[C@H]1NC[C@@H]2C[C@H]1CN(Cc1ccccc1)C2 returned HEK cytotox inconclusive, NPR1 antag inactive, FLuc inh inactive and NIH3T3 tox inactive.
For O=c1ncn(CC2CC2)c2ccc(N3CCC(c4ccccc4)CC3)nc12 the results were HEK cytotox inconclusive, NPR1 antag inactive, FLuc inh 56µM and NIH3T3 tox inactive.

Bioassay records as filed in PubChem BioAssay.
